Results published in PubChem BioAssay (NCATS).
Records with an inconclusive call do not appear. Activity calls are given as the source filed them. The call rests on the fitted dose curve; in most records, active means well fitted inhibition curve with a large enough effect; inconclusive means small, poorly fitted or top-dose-only effect; inactive means flat fitted curve, though single readings scatter.

Experiments:
Test in all cases: Cytotoxic Profiling of Annotated Libraries Using Quantitative High-Throughput Screening (AID 1296008); further: nearly all actives have a fitted effect of over 60% in size
Details in all cases: Five cell lines viability, CellTiter-Glo ATP luminescence, 48-72 h; max response: hits give low values
[1] = tested on: HEK293
Procedure, shortened: (§1)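 Cells exposed to compounds for 48 or 72 hr at 37 degrees Celsius. Viability read as ATP-coupled luminescence with CellTiter-Glo after 10 min at room temperature.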

[2] = tested on: HaCat
Procedure, shortened: as §1

[3] = tested on: KB-3-1
Procedure, shortened: as §1

[4] = tested on: NIH3T3
Procedure, shortened: as §1
On the % scale 0 is the no-effect control and ±100 the full control effect; potency means the concentration at half of the fitted maximal effect.

CC1OC(OCC2OC(OC3CCC4(C)C(CCC5(C)C4CC=C4C6CC(C)(C)CCC6(C(=O)OC6OC(CO)C(O)C(O)C6O)CCC45C)C3(C)CO)C(O)C(O)C2O)C(O)C(O)C1O (configuration not stated)
inactive: max response [1] -5.12% | max response [2] 2.13% | max response [3] 9.22% | max response [4] 0.258%

COc1cc(C(=O)OC[C@@]2(O)CO[C@@H](O[C@H]3[C@H](Oc4ccc(C(=O)O)cc4OC)O[C@H](CO)[C@@H](O)[C@@H]3O)[C@@H]2O)ccc1O
inactive: max response [1] -19.1% | max response [2] 1.78% | outcome [3] | max response [4] 3.57%

CC(=O)NC1C(OC(C)(C)C2CCC3(C)C=C(C4CCC5C4(C)CC(O)C4OC(C(C)(C)O)CCC45C)CCC3O2)OC(CO)C(O)C1O (configuration not stated)
inactive: max response [1] -2.64% | max response [2] 3.68% | max response [3] -23.5% | max response [4] -10.4%

CO[C@H]1C[C@@H]2CC[C@@H](C)[C@@](O)(O2)C(=O)C(=O)N2CCCC[C@H]2C(=O)O[C@H]([C@H](C)C[C@H]2CC[C@@H](OP(C)(C)=O)[C@H](OC)C2)CC(=O)[C@H](C)/C=C(\C)[C@@H](O)[C@@H](OC)C(=O)[C@H](C)C[C@H](C)/C=C/C=C/C=C/1C
active: Potency [1] 0.0064 µM
inactive: max response [2] -3.04% | max response [3] 4.5% | max response [4] -2.54%

Cn1ncnc1COc1nn2c(-c3cc(F)ccc3F)nnc2cc1C(C)(C)C
inactive: max response [1] 0.514% | max response [2] -21.7% | max response [3] 8.68% | max response [4] -2.09%

OC[C@H]1O[C@@H](Oc2ccccc2)[C@H](O)[C@@H](O)[C@@H]1O
inactive: max response [1] 0.0932% | max response [2] 3.54% | outcome [3] | max response [4] -2.04%

C=C[C@H]1C(O[C@@H]2O[C@H](CO)[C@@H](O)[C@H](O)[C@H]2O)OC=C2C(=O)N3CCc4c([nH]c5ccccc45)[C@H]3C[C@H]21 (some centres not stated)
inactive: max response [1] -11.2% | max response [2] 2.83% | max response [3] 3.99% | max response [4] 2.76%

COC(=O)C1=CO[C@@H](O[C@@H]2O[C@H](CO)[C@@H](O)[C@H](O)[C@H]2O)[C@H]2[C@@H]1CC(OC)O[C@@H]2C (some centres not stated)
inactive: max response [1] 4.51% | max response [2] -16.4% | max response [3] 3.52% | max response [4] -1.67%

CC(C)CC(=O)O[C@@H]1OC=C(CO[C@@H]2O[C@H](CO)[C@@H](O)[C@H](O)[C@H]2O)[C@H]2[C@@H]3O[C@H]3[C@@](O)(CO)[C@@H]12
inactive: max response [1] -8.14% | max response [2] 1.46% | max response [3] 6.77% | max response [4] 2.35%

C=C(C(=O)O)[C@@H]1CC[C@@]2(C)CC[C@H](O)[C@@]2(C(C)=O)C1
inactive: max response [1] -2.38% | max response [2] -0.694% | max response [3] 2.3% | max response [4] -3.95%

N#C[C@@H]1CCCN1C(=O)CNC12CC3CC(CC(O)(C3)C1)C2
inactive: max response [1] -12.1% | max response [2] -2.22% | outcome [3] | max response [4] -1.17%

CC1COC(Nc2ccc3ncnc(Nc4ccc(OCc5nccs5)c(Cl)c4)c3c2)=N1 (configuration not stated)
active: Potency [1] 11.6 µM | Potency [2] 1.84 µM
inactive: max response [3] -8.52% | max response [4] 3.7%

C=C1C[C@]23C[C@H]1[C@@H](O)C[C@H]2[C@@]12C=C[C@H](O)[C@@](C)(C(=O)O1)[C@H]2[C@@H]3C(=O)O
inactive: max response [1] -1.36% | max response [2] -32.5% | max response [3] -2.31% | max response [4] 0.227%

COc1ccc([C@H]2CNC(=O)C2)cc1OC1CCCC1
inactive: max response [1] -1.53% | max response [2] -27.2% | max response [3] -2.59% | max response [4] -18.3%

COc1cc(N2CCOCC2)ccc1Nc1ncc(Cl)c(Nc2ccccc2NS(C)(=O)=O)n1
active: Potency [1] 1.84 µM | Potency [2] 4.61 µM | Potency [3] 2.31 µM | Potency [4] 6.51 µM

NC1(C(=O)NC(CCO)c2ccc(Cl)cc2)CCN(c2ncnc3[nH]ccc23)CC1 (configuration not stated)
inactive: max response [2] -41.5% | max response [3] -13.8% | outcome [4]
active: Potency [1] 1.03 µM

CCCCNc1ncc2c(-c3ccc(CN4CCN(C)CC4)cc3)cn(C3CCC(O)CC3)c2n1 (configuration not stated)
active: Potency [1] 7.31 µM | Potency [2] 0.92 µM | Potency [3] 1.03 µM | Potency [4] 1.3 µM

C/C=C(\C)C(=O)O[C@H]1[C@@H](O[C@]2(COC(=O)CC(C)C)O[C@H](COC(=O)C(C)CC)[C@@H](OC(C)=O)[C@@H]2O)O[C@H](COC(C)=O)[C@@H](O)[C@@H]1O (some centres not stated)
inactive: max response [1] 2.82% | max response [2] 1.55% | max response [3] 6.8% | max response [4] -0.857%
